According to the supplement of paper PMC12819154, “High-throughput peptide-centric local stability assay extends protein–ligand identification to membrane proteins, tissues and bacteria” (Nature Structural & Molecular Biology, 2025):

Each target was assayed with CN[C@@H]1C[C@H]2O[C@@](C)([C@@H]1OC)n1c3ccccc3c3c4c(c5c6ccccc6n2c5c31)C(=O)NC4 [staurosporine] (assay: log2 fold change of tryptic peptide abundance, ligand vs vehicle (limited proteolysis) (log2 ratio); higher = more trypsin-susceptible (destabilized)). Settings: ligand concentration: 20 uM; sample: K562 cleared lysate; digestion: 4 min, 22 C (HT-PELSA RT4min, Orbitrap Astral).

UniProt O60231, sequence (O60231 whole entry): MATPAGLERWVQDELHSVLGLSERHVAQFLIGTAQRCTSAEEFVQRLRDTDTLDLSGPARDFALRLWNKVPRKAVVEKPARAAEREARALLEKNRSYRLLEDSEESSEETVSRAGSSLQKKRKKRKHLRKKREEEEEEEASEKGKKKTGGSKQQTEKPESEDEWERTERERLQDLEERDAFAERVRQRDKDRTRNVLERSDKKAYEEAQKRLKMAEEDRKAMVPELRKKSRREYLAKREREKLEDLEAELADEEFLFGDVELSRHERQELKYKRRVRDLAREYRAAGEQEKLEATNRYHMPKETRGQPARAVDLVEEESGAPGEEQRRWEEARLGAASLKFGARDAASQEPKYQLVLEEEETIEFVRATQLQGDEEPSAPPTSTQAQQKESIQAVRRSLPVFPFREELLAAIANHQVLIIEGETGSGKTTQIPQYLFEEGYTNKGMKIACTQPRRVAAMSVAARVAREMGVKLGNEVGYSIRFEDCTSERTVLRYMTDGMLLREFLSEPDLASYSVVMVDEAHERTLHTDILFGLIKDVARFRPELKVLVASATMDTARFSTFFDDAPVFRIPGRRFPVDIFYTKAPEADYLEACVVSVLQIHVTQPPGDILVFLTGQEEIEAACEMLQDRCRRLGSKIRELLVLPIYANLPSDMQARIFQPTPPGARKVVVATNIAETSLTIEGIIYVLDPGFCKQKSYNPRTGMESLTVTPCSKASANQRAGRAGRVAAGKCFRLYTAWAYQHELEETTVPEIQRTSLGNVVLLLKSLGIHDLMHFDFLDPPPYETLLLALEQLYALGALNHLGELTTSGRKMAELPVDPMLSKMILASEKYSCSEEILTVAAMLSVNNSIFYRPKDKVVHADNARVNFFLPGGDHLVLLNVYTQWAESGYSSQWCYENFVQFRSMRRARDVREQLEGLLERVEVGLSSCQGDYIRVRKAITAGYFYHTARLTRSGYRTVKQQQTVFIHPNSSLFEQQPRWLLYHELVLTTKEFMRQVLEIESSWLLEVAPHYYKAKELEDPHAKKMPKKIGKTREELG
UniProt Q08J23, sequence (Q08J23 whole entry): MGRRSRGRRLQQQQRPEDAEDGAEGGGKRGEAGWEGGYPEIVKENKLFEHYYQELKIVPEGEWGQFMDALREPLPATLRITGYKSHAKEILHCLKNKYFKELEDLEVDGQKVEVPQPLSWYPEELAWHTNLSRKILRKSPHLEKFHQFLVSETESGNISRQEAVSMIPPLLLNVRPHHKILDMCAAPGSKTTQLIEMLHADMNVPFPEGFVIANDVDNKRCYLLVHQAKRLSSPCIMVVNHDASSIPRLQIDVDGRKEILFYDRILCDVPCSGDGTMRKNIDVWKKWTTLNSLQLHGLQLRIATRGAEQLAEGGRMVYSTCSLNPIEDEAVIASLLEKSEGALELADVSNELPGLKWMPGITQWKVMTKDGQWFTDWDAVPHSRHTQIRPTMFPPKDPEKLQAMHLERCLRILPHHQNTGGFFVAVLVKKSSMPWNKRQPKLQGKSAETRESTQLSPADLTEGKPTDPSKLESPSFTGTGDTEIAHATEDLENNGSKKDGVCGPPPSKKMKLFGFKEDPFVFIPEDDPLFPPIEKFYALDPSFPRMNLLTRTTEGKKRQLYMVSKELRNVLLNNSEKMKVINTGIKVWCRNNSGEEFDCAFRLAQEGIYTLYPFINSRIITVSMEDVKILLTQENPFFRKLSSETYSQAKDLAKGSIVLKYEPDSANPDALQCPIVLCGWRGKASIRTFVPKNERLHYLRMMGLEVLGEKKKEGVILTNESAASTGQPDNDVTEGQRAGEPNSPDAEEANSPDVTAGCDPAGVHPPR
UniProt Q9BVG4, sequence (Q9BVG4 whole entry): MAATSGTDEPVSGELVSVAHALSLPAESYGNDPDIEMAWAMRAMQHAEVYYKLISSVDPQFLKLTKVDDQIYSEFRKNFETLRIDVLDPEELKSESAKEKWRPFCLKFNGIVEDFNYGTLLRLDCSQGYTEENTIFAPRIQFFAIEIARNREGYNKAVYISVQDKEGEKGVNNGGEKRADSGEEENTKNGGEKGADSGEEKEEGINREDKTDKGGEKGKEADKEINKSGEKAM
UniProt Q9UQ35, sequence (Q9UQ35 whole entry): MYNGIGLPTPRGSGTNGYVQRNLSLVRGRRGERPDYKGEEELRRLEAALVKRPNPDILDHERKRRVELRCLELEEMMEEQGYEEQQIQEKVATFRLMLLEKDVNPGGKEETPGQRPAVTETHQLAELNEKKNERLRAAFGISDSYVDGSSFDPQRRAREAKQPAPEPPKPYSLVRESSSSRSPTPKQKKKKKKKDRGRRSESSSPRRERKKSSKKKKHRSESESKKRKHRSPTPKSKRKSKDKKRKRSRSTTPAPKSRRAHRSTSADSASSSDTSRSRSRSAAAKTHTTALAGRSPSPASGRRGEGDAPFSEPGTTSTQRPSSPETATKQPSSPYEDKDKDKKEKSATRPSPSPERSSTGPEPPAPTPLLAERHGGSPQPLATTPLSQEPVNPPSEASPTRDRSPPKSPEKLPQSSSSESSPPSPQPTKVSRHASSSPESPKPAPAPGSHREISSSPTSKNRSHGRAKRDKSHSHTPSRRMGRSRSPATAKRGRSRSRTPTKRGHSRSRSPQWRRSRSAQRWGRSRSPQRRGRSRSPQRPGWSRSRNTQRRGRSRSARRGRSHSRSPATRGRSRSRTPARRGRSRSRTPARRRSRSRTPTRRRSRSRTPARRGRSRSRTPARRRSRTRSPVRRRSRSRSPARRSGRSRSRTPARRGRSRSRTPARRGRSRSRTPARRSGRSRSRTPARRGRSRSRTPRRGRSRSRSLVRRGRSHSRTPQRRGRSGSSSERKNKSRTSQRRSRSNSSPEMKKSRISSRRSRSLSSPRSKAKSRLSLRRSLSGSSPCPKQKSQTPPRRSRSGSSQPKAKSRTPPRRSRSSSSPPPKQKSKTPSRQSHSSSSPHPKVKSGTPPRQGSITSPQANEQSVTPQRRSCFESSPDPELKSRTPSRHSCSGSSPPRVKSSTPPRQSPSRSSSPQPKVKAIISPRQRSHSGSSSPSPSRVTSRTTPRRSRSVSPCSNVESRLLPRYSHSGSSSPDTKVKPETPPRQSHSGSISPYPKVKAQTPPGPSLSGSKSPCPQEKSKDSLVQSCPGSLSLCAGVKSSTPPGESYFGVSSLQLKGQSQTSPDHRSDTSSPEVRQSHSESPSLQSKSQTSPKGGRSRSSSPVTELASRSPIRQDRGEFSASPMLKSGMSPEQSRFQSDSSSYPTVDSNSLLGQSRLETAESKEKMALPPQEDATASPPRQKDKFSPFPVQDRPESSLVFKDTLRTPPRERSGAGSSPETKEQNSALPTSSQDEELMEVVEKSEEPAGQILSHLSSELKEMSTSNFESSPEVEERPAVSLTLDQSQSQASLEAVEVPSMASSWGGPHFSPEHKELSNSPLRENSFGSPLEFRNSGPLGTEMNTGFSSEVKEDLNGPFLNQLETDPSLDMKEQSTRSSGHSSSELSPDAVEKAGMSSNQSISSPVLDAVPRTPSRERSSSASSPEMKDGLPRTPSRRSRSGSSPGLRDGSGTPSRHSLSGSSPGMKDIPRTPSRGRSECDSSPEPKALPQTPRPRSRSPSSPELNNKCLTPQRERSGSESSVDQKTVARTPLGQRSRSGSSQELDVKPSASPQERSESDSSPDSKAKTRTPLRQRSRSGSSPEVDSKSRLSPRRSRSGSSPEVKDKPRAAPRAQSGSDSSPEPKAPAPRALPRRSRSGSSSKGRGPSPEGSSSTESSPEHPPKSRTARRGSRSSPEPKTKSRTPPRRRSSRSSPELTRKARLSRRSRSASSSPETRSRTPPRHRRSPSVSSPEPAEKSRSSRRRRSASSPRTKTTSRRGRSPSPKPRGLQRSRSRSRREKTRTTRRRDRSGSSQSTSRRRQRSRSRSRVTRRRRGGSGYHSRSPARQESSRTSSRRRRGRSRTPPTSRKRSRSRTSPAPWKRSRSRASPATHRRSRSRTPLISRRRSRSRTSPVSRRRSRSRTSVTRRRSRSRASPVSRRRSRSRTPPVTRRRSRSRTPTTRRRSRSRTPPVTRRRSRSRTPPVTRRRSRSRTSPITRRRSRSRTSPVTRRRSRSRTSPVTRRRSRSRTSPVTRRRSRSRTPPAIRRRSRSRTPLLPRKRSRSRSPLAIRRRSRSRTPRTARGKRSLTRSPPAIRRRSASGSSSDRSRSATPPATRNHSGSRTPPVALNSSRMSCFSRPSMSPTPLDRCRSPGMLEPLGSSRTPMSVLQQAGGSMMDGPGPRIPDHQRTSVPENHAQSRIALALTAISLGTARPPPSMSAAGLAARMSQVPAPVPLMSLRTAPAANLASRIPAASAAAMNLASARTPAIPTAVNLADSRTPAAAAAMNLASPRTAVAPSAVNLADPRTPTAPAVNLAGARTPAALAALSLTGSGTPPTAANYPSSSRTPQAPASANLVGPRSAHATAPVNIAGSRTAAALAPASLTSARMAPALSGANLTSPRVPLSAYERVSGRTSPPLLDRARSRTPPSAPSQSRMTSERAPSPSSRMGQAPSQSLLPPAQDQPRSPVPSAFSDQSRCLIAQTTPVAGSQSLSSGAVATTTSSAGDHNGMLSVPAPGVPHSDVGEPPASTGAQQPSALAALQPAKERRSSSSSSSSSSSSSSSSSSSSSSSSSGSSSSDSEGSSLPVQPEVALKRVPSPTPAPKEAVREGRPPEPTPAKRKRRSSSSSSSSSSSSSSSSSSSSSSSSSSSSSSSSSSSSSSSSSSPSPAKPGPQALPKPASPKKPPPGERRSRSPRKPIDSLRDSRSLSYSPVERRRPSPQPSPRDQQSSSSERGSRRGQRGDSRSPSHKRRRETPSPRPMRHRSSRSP
UniProt P69891, sequence (P69891 whole entry): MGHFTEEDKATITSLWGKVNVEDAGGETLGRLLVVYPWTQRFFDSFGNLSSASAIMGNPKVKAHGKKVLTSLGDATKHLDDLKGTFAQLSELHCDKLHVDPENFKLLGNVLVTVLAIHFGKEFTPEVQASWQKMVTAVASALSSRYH

In order of falling log2 fold change:
1. DHX16 (peptide sequence: QQTEKPESEDEWER, peptide start residue: 153) (UniProt O60231)  2.31
2. INTS12 (peptide sequence: SVSCDNVSK, peptide start residue: 376) (UniProt Q96CB8)  1.68
3. ARAF (peptide sequence: IGTGSFGTVFR, peptide start residue: 316) (UniProt P10398)  0.439
4. IARS (peptide sequence: AVPSWFVR, peptide start residue: 411) (UniProt P41252)  0.326
5. RPL5 (peptide sequence: GAVDGGLSIPHSTK, peptide start residue: 165) (UniProt P46777)  0.307
6. SRRM2 (peptide sequence: SLSYSPVER, peptide start residue: 2690) (UniProt Q9UQ35)  0.244
7. HBG1 (peptide sequence: VLTSLGDAIK, peptide start residue: 68) (UniProt P69891)  0.204
8. NSUN2 (peptide sequence: LAQEGIYTLYPFINSR, peptide start residue: 603) (UniProt Q08J23)  -0.339
9. UniProt Q9BVG4 (peptide sequence: LISSVDPQFLK, peptide start residue: 53)  -0.658
